# LGR2 antag: Drosophila LGR2 receptor signaling inhibition. HEK293 LGR2, CRE-luciferase, bursicon-stimulated, 4 h. inhibition, % at 9.99 µM. 0.35% of 380,000 active;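 active = drop in luminescence signal, shown as inhibition above about 50% in the replicate tests, limit read from the data, passing the limit was not always enough; inconclusive = probably only some replicates passing the limit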;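 note: agonist challenge used bursicon conditioned medium at about half maximal strength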
# EWS-Fli block: inhibitors of EWS/Fli oncoprotein transcriptional activity; A673 NR0B1-luciferase reporter, viability-normalised; inhibition, % at 12.6 µM; 0.67% of 350,000 active; AID 651661;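 active = mean inhibition of at least 50% after viability correction, with every replicate also passing that limit; inconclusive = mean reaches 50% but only one of two replicates passes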;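 note: firefly luciferase signal divided by Alamar Blue viability fluorescence both relative to DMSO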
# TWEAK-Fn14 inh: blocks TWEAK-Fn14 interaction in a reporter cell assay | TWEAK-stimulated Fn14 reporter cells, luciferase luminescence, 8 h | inhibition, % at 10 µM | 2% of 360,000 active | AID 1159606; in the data active = inhibition above about 50%
# TROY signal inh: blocks TROY-dependent signaling in reporter cells. Q293 LMP1-TROYcd NF-kB luciferase reporter, 4 h. inhibition, % at 10 µM. 0.98% of 360,000 active;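 active = compounds whose plate-normalised and pattern-corrected inhibition of the luciferase reporter signal at the single screening dose is 50% or more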
# PAX8 reporter: lowers PAX8-driven luciferase in RMG-I cells. RMG-I TPO-luciferase reporter, SteadyGlo, 24 h. inhibition, % at 12.6 µM. 1.2% of 360,000 active. AID 652154;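 active = mean replicate inhibition at least 60% with every replicate also reaching 60%; inconclusive = only one of the two criteria is met; inactive = mean below 60% and not all replicates reaching 60%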;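 note: luciferase light reporting Pax8 driven TPO promoter activity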
# LMP1 NFkB inh: Epstein-Barr LMP1 NF-kappaB reporter inhibition. AID 504558. LMP1-induced NF-kappaB luciferase reporter cells, luminescence. 0.69% of 350,000 active. inhibition, % at 12.5 µM; in the data active = inhibition above about 41%; inconclusive = no clear call, values can overlap the other calls
# Hits are given with their value; n = inactive; u = inconclusive; x = no result shown; ! = not active in a repeat. Only some compounds are listed: those with a hit (about 3.2% of all), similar ones and a draw of the others.
SMILES,LGR2 antag,EWS-Fli block,TWEAK-Fn14 inh,TROY signal inh,PAX8 reporter,LMP1 NFkB inh
O=C1CCCC2=C1C(c1ccco1)Nc1ccc(C(=O)c3ccccc3)cc1N2 (configuration not stated),x,x,n,n,x,n
O=C(O[C@@H]1OC2COC(=O)c3cc(O)c(O)c(O)c3-c3c(cc(O)c(O)c3O)C(=O)O[C@@H]([C@H]1O)[C@@H]2O)c1cc(O)c(O)c(O)c1,x,x,75.3,n,x,n
Cc1ccc(CSc2nnc(SCC(=O)N/N=C/c3c[nH]c4ccccc34)s2)cc1,n,n,n,n,n,n
CC(=O)N(C)C[C@@H]1Oc2cc(Br)ccc2S(=O)(=O)N([C@@H](C)CO)C[C@@H]1C,n,n,x,x,x,x
COc1ccccc1CNC(=O)C[C@@H]1C[C@H]2c3cc(NC(=O)C4CCC4)ccc3O[C@H]2[C@H](CO)O1,n,n,x,x,n,x
Cc1ccccc1C(=O)Nc1ccc2c(c1)OCCO2,u,n,58,n,n,n
CNC[C@H]1Oc2ccc(NC(=O)Nc3ccc(OC)cc3)cc2C(=O)N([C@H](C)CO)C[C@H]1C,n,n,x,x,n,x
O=C(O)CN1C(=O)/C(=C\c2ccccc2OCc2ccccc2)SC1=S,n,n,n,n,n,n
O=C(ONC(=O)C1CCCCC1C(=O)NOC(=O)c1ccccc1)c1ccccc1 (configuration not stated),n,n,51,n,n,n
S=C(NCc1ccccn1)Nc1ccc(Cl)cc1,x,x,72.4,x,x,n
CO[C@H]1CN(C)C(=O)c2cc(NC(=O)C3CC3)ccc2OC[C@@H](C)N(C(=O)NC(C)C)C[C@H]1C,n,n,x,x,n,x
COc1ccc(S(=O)(=O)Nc2ccc3c(c2)C(=O)N([C@H](C)CO)C[C@@H](C)[C@H](CN(C)Cc2ccc(Cl)c(Cl)c2)OCCCC[C@@H](C)O3)cc1,n,n,x,x,66,x
O=C(CN(c1ccc(F)cc1)S(=O)(=O)c1ccc2c(c1)OCCO2)Nc1ccccc1,x,x,n,n,x,n
CCC(C)Sc1cc(-c2nc3ccc(C)cn3c2NCc2ccccc2)ccc1OC (configuration not stated),n,n,78!,n,n,n
CC(=O)n1cc(CO)c2ccccc21,n,n,n,n,x,n
C[C@@H]1CCCCO[C@H](CN(C)C(=O)C2CCCCC2)[C@H](C)CN([C@@H](C)CO)C(=O)c2cc(NC(=O)Cc3ccccc3)ccc2O1,n,n,x,x,n,x
C[C@@H]1CN([C@@H](C)CO)C(=O)Cc2cc(NC(=O)C3CC3)ccc2O[C@@H]1CN(C)Cc1ccccc1,n,n,x,x,n,x
C[C@H](CO)N1C[C@H](C)[C@H](CN(C)Cc2ccccc2C(=O)O)Oc2ncc(C3=CCCC3)cc2C1=O,n,n,x,x,n,x
O=S(=O)(Nc1ccc(-n2cccc2)cc1)c1ccc(Cl)c(Cl)c1,n,n,n,55,n,n
O=C(COc1ccccc1C(=O)NCc1ccccn1)Nc1ccc(Br)cc1,n,65,n,n,n,n
O=C(C[C@H]1C[C@@H]2c3cc(NC(=O)C4CCOCC4)ccc3O[C@@H]2[C@@H](CO)O1)NCC1CC1,n,n,x,x,n,x
C[C@@H]1CN([C@H](C)CO)S(=O)(=O)c2ccc(C3=CCCCC3)cc2O[C@@H]1CN(C)Cc1cncnc1,n,n,x,x,x,x
C=C1C(=O)[C@]23C[C@H]1CC[C@H]2[C@]1(C)[C@@H](OC(C)=O)CC[C@@](C)(C(=O)O)[C@H]1C[C@@H]3O,n,n,79,n,101,x
COc1cccc(NC(=O)N[C@H]2CC[C@H](CC(=O)NCc3ccncn3)O[C@@H]2CO)c1,n,n,x,x,n,x
Clc1ccc(-n2ncc3c(N4CCCC4)ncnc32)cc1,73,x,100,80,x,52
SMILES,LGR2 antag,EWS-Fli block,TWEAK-Fn14 inh,TROY signal inh,PAX8 reporter,LMP1 NFkB inh
COc1ccc(CNC(=O)C[C@@H]2CC[C@H]3[C@@H](COc4ccc(NC(C)=O)cc4C(=O)N3C)O2)cc1,n,n,x,x,n,x
Cc1ccc(S(=O)(=O)N(C)C[C@H]2OCCCC[C@@H](C)Oc3ccc(NS(=O)(=O)c4ccccc4)cc3C(=O)N([C@@H](C)CO)C[C@H]2C)cc1,n,n,x,x,n,x
C[C@@H]1CCCCO[C@H](CN(C)C(=O)Nc2ccc(C(F)(F)F)cc2)[C@@H](C)CN([C@@H](C)CO)C(=O)c2cc(NC(=O)Nc3ccc(C(F)(F)F)cc3)ccc2O1,n,n,x,x,89.3,x
C[C@@H]1CN([C@H](C)CO)C(=O)c2cc(NC(=O)CCCCCC(=O)Nc3ccccc3N)ccc2O[C@@H]1CN(C)Cc1ccc(Oc2ccccc2)cc1,n,x,x,x,70.8,x
C[C@@H]1CN([C@@H](C)CO)C(=O)c2cc(N(C)C)ccc2O[C@@H]1CN(C)Cc1ccc(Oc2ccccc2)cc1,n,n,x,x,83.6,x
C[C@H](CO)N1C[C@H](C)[C@@H](CN(C)S(C)(=O)=O)Oc2ccc(NC(=O)Nc3ccc(F)cc3)cc2C1=O,n,n,x,x,n,x
COc1ccc(NC(=O)N(C)C[C@@H]2Oc3c(NC(=O)CCCCCC(=O)Nc4ccccc4N)cccc3C(=O)N([C@H](C)CO)C[C@H]2C)cc1,n,n,x,x,n,x
O=C1S/C(=C\c2ccc(N3CCOCC3)o2)C(=O)N1Cc1ccc(F)cc1,x,x,52,n,x,n
C[C@@H]1CN([C@@H](C)CO)C(=O)c2cccc(NC(=O)c3ccc(-c4nccs4)cc3)c2O[C@H]1CN(C)S(=O)(=O)c1ccc(F)cc1,n,n,x,x,x,x
O=C(Nc1ccccc1)C1=C[C@H](C2CCCCC2)C[C@H](OCc2ccc(CO)cc2)O1,n,n,n,66,n,n
COc1ccccc1NC1=Nc2cccc3cccc1c23,n,n,n,n,91.4,x
CC(C)c1cn(CC[C@H]2CC[C@H](NC(=O)C3CCC3)[C@@H](CO)O2)nn1,n,n,x,x,n,x
O=C(CSc1nnc(-c2c[nH]c3ccccc23)o1)N(Cc1ccccc1)c1ccc(F)cc1,x,x,64,n,x,n
Cc1ccc(S(=O)(=O)N(C)C[C@@H]2OCCCC[C@H](C)Oc3ccc(NS(=O)(=O)c4ccccc4)cc3C(=O)N([C@H](C)CO)C[C@@H]2C)cc1,n,n,x,x,64.4,x
O=C(O)c1cc2c(s1)-c1ccccc1CC2,n,x,n,n,n,n
CC(=O)Nc1cc2nn(-c3ccccc3)nc2cc1Cl,x,x,n,n,n,n
CCCC(=O)NC(c1ccc(N(C)C)cc1)c1c(O)ccc2ccccc12 (configuration not stated),n,x,n,n,n,n
O=C(Nc1ccc2c(c1)OCCO2)c1ccc(Cl)cc1Cl,52,n,n,n,n,n
C[C@H](CO)N1C[C@H](C)[C@H](CN(C)C(=O)Nc2ccc(F)cc2)Oc2ncc(C3=CCCCC3)cc2C1=O,n,n,x,x,n,x

# Screens deposited in PubChem BioAssay by several laboratories.
